Rows were chosen to be rich in hits. Some 6.8% of all compounds tested hit in one or more screens of this group.
T cruzi growth-1 = blocks T. cruzi growth in NIH3T3 culture | inhibition, % at 8.34 µM | 5.9% of 77,000 active | T. cruzi beta-gal in NIH3T3, GalScreen luminescence, 90 h;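 active = mean inhibition above about 93%, with at least 55% of replicates each passing it, limit read from the data, passing the limit was not always enough; inconclusive = only one of those two conditions holds; inactive = neither condition holds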
C diff HTS = blocks growth of Clostridium difficile | Clostridium difficile clinical isolate growth, OD600, 24 h; stronger effect = lower value | growth activity, negative = inhibition, % at 16 µg/mL (by protocol) | 0.25% of 86,000 active;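 active = mean growth activity at or below -80% and every replicate also at or below -80%; inconclusive = mean at or below -80% but some replicate above -80%; inactive = mean growth activity above -80%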;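 also: 0% = DMSO wells and -100% = levofloxacin 16 µg/mL wells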
Pf Dd2 growth = P. falciparum Dd2 growth inhibition; 2.3% of 94,000 active; AID 1159554; SYBR Green, 72 h; stronger effect = lower value; activity change, % at 10 µM; in the data active = activity change below about -80%; inconclusive = no clear call, values can overlap the other calls
T cruzi growth-2 = Trypanosoma cruzi proliferation inhibition; shares compounds with T cruzi growth-1; inhibition, % at 8.35 µM; T. cruzi beta-gal in NIH3T3, GalScreen luminescence, 90 h; 72% of 5,600 active; AID 651739;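 active = mean replicate inhibition above about 95% and at least 55% of replicates individually reaching it, limit read from the data; inconclusive = only one of the two criteria is met; inactive = neither criterion is met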
T cruzi growth-3 = blocks T. cruzi growth in NIH3T3 host cells; T. cruzi beta-gal in NIH3T3, GalScreen luminescence, 90 h; 21% of 5,600 active; inhibition, % at 2.09 µM; shares compounds with T cruzi growth-1;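 active = mean inhibition above about 95%, with at least 55% of replicates also reaching it, limit read from the data; inconclusive = meets just one of the two conditions; inactive = meets neither condition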;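 also: plate controls were neutral control median for no effect and positive control median for full effect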
NIH3T3 tox = NIH/3T3 (mouse) viability loss. shares compounds with T cruzi growth-1. NIH/3T3 viability, CellTiter-Glo ATP luminescence, 90 h. cytotoxicity (signal decrease), % at 8.35 µM. 14% of 5,600 active;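 active = mean signal decrease across replicates above about 35% based on untreated-well scatter, with enough replicates individually passing, limit read from the data; inconclusive = no rule stated though some were filed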;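 also: 0% = median of neutral control wells and 100% = median of positive control wells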
3T3 cytotox 2 = kills mouse NIH/3T3 fibroblasts. 56% of 5,600 active. shares compounds with T cruzi growth-1. AID 651744. NIH/3T3 viability, CellTiter-Glo ATP luminescence, 90 h. inhibition, % at 24.9 µM;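 active = mean loss of cell viability signal at or above a set limit, and enough replicates individually reaching it; inconclusive = meets only the mean limit or only the replicate share; inactive = meets neither condition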;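 also: 0% = median of neutral control wells and 100% = median of positive control wells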
Active calls of the source: *; u = inconclusive; x = no result given.

SMILES	T cruzi growth-1	C diff HTS	Pf Dd2 growth	T cruzi growth-2	T cruzi growth-3	NIH3T3 tox	3T3 cytotox 2
C[C@H](CO)N1C[C@H](C)[C@@H](CN(C)C(=O)Nc2ccc3c(c2)OCO3)Oc2c(NC(=O)c3nc4ccccc4s3)cccc2C1=O	-240	x	-45	x	x	x	x
CCCC#Cc1ccc2c(c1)O[C@@H](CN(C)C(=O)NCCC)[C@H](C)CN([C@H](C)CO)S2(=O)=O	-75	-7	-10	x	x	x	x
COc1ccc(S(=O)(=O)N(C)C[C@@H]2OCCCC[C@@H](C)Oc3ccc(NS(=O)(=O)c4ccc(F)cc4)cc3C(=O)N([C@H](C)CO)C[C@@H]2C)cc1	53	5	-25	x	x	x	x
C[C@@H]1CN([C@H](C)CO)C(=O)c2cc(NC(=O)Cc3ccccc3)ccc2O[C@@H](C)CCCCO[C@H]1CN(C)S(=O)(=O)c1ccc(Cl)cc1	96*	-2	-82*	107*	77	17	14
O=C(NCCc1ccccc1)[C@@H]1[C@@H](CO)[C@@H]2Cn3c(cccc3=O)[C@H]1N2C(=O)C1CC1	21	-2	x	x	x	x	x
CCCC#Cc1ccc([C@@H]2[C@@H](C#N)N(C(=O)C3CCCCC3)[C@H]2CO)cc1	96*	1	-45	91	106*	26	53*
CCC(=O)N1CC[C@H]2[C@H](CO)Nc3ccc(C#Cc4ccccc4F)cc3[C@H]21	x	0	-58	x	x	x	x
CO[C@H]1CN(C)C(=O)c2cc(NC(=O)Nc3ccccc3)ccc2OC[C@@H](C)N(C(=O)CC2CC2)C[C@H]1C	2	x	-13	x	x	x	x
Cn1cnc(S(=O)(=O)N2CCCCN3[C@H](C2)[C@@H](c2ccc(-c4ccc(F)cc4)cc2)[C@@H]3CO)c1	23	-13	38	x	x	x	x
C[C@H](CO)N1C[C@H](C)[C@@H](CN(C)S(=O)(=O)c2cn(C)cn2)Oc2cc(C#Cc3ccc(F)cc3)ccc2S1(=O)=O	107*	2	-58	96*	80	18	25*
CN(C)C(=O)c1ccc(-c2ccc(C3[C@H]4CNC[C@@H]3N4C(=O)NC3CCCC3)cc2)cc1 (some centres undefined)	x	6	-4	x	x	x	x
COCC(=O)N1CC[C@@H]2[C@H]1c1cc(-c3cccc(OC)c3)ccc1N(C)[C@H]2CO	96*	2	-6	103*	106*	-24	-38
CC(C)C#Cc1cnc2c(c1)C(=O)N([C@@H](C)CO)C[C@@H](C)[C@H](CN(C)Cc1cncnc1)O2	-9	-1	34	x	x	x	x
COc1cccc(-c2ccc3c(c2)[C@H]2[C@H](CCN2C(=O)C2CCOCC2)[C@@H](CO)N3)c1	116*	-3	0	105*	73	-5	-1
CN1C(=O)c2cc(NC(=O)c3ccccc3)ccc2OC[C@@H]2O[C@@H](CC(=O)NCC3CC3)CC[C@H]21	-15	8	-2	x	x	x	x
C[C@H](CO)N1C[C@H](C)[C@@H](CN(C)C(=O)Cc2ccccc2)OCCCC[C@H](C)Oc2ccc(NC(=O)Nc3ccccc3)cc2C1=O	48	x	24	x	x	x	x
CCC(=O)N1C[C@H]2[C@@H](c3ccccc31)[C@@H](CO)N2Cc1ccccc1OC	u	1	-71	105*	11	22	13
O=C(NC[C@H]1CC[C@H]2[C@H](CN2S(=O)(=O)c2ccccc2)O1)NC1CCCCC1	x	-1	8	x	x	x	x
COc1ccc2c3c(n(C)c2c1)[C@H](CO)N(C(=O)CC1CC1)CC31CCN(C(=O)C2CCCC2)CC1	x	-7	-42	x	x	x	x
C[C@H]1CN([C@@H](C)CO)C(=O)c2cc(NC(=O)CCCCCC(=O)Nc3ccccc3N)ccc2O[C@H]1CN(C)Cc1ccc(Cl)c(Cl)c1	31	x	-17	x	x	x	x
CC(C)C#Cc1ccc2c(c1)O[C@H](CN(C)Cc1ccncc1)[C@H](C)CN([C@H](C)CO)S2(=O)=O	101*	-9	-27	99*	72	u	50*
N#C[C@H]1[C@@H](c2ccc(C#CCC3CCCC3)cc2)[C@H](CO)N1C(=O)CN1CCOCC1	90	-4	-28	x	x	x	x
CC(C)C#Cc1cnc2c(c1)C(=O)N([C@H](C)CO)C[C@@H](C)[C@H](CN(C)C(=O)Nc1ccc(F)cc1)O2	63	-3	-41	x	x	x	x
CCN(C[C@@H]1N[C@@H](CO)[C@H]1c1ccc(-c2cccc(F)c2)cc1)C(=O)COC	39	2	1	x	x	x	x

Source: PubChem BioAssay (Broad Institute)
